In the library only some 3.5% were active in any assay of this set; here they are far more common.
TEAD-YAP inh: TEAD-YAP interaction inhibition; HEK-TIYL cells, TEAD-Gal4/YAP UAS-luciferase luminescence; inhibition, % at 9.12 µM; 640,000 tested, 1.4% active; AID 1259422; in the data active = inhibition above about 32%;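 note: 0% = median of test compound wells and 100% = reference inhibitor wells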
FBW7 activator: activators of human E3 ligase FBW7; Q969H0; AlphaScreen FBW7–phospho-cyclin E peptide binding, activator screen; normalized activity (activation), % at 26.1 µM; 650,000 tested, 0.13% active; in the data active = normalized activity above about 1.9%;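 note: purified mutant Fbw7 with reduced substrate affinity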
MITF primary: inhibitors of human MITF. O75030. AlphaScreen MITF homodimerization, bead proximity signal. inhibition, % at 2.6 µM. 650,000 tested, 0.91% active. AID 1259374; in the data active = inhibition above about 50%;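 note: 0% = vehicle wells with protein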
GPR151 ag: activates the human receptor GPR151; 650,000 tested, 1% active; AID 1508602; PathHunter beta-arrestin GPR151 cells, luminescence; activation, % at 11.2 µM; Q8TDV0; in the data active = activation above about 4.9%;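 note: 0% = median of compound wells and 100% = cells with positive control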
Target sequence (Q8TDV0 whole entry, looked up): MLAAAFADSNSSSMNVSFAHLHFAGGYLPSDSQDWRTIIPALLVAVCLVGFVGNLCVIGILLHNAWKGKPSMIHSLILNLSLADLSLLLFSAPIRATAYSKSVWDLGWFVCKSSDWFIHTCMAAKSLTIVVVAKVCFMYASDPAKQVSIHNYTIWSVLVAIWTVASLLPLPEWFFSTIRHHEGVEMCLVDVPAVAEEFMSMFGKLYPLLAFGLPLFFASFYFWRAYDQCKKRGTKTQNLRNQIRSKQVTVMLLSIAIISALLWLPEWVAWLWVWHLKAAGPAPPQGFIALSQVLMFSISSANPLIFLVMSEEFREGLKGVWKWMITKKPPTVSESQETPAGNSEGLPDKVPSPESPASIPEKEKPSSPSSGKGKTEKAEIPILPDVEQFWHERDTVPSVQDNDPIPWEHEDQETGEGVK
GPR151 confirm: confirmation of human GPR151 activators. shares compounds with GPR151 ag. GPR151 PathHunter beta-arrestin cells, luminescence, 90 min; % of EA-reagent control over plate median. activation, % at 11.2 µM. 6,700 tested, under 10 active;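 active = mean percent activation across replicates above the confirmation screen cutoff of 4.91%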
GPR119 counter: counter-screen for GPR151 activators: effect on human GPR119. activation, % at 11.2 µM. GPR119 PathHunter beta-arrestin cells, luminescence, 90 min; 0 = compound-well median, 100 = enzyme-acceptor control. 6,700 tested, 0.3% active. shares compounds with GPR151 ag;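 active = mean percent activation in the counterscreen above 29.09%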;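 note: counterscreen on off-target GPR119 to flag nonselective hits from the GPR151 activator screen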
The depositor's hits bear a star; x = no result shown.

SMILES	TEAD-YAP inh	FBW7 activator	MITF primary	GPR151 ag	GPR151 confirm	GPR119 counter
CCOC(=O)N1CCN(C(=O)c2ccccc2NC(=O)c2ccc(F)cc2)CC1	-7	0	6	1	x	x
CCNc1nccc(NCCc2ccc(OC)cc2)n1	13	0	-13	1	x	x
CC(=O)Nc1ccc2nc(NC(=O)C3CCCCC3)sc2c1	1	0	13	1	x	x
Cc1cn2c3c(=O)n(CC(C)C)c(=O)n(C)c3nc2n1C	5	0	13	5.6*	-1	6
Cc1cc(C)c2c(N)c(C(=O)N3c4ccccc4Sc4ccccc43)sc2n1	1	0	10	0	x	x
Cc1ccc(N(CC(=O)Nc2cccc(Cl)c2C)S(C)(=O)=O)cc1C	2	0	-18	5.3*	0	6
O=C(Nc1nnc(-c2ccco2)o1)c1nc2ccccc2s1	-31	0	4	4.9*	0	-1
O=C(CCc1nnc(COc2ccccc2)o1)NCc1nc2ccccc2s1	-1	0	9	5.1*	1	6
C=CCOC(=O)C1=C(C)NC(C)=C(C(=O)OCC=C)C1c1cn(-c2ccccc2)nc1-c1ccc(Br)cc1	-4	1	-7	5.0*	0	8
COC(=O)c1cc(Nc2ccccc2OC)c2cc(Cl)ccc2n1	28	0	-2	2	x	x
COc1ccccc1CNC(=O)CN(c1cc(C(F)(F)F)ccc1Cl)S(C)(=O)=O	-6	0	3	7.6*	0	9
COc1ccccc1NC(=O)CN1CCC(c2nc3ccc(C)cc3[nH]2)CC1	-17	0	-18	0	x	x
O=C(OC1CSc2nnnn2C1)c1ccccc1Cl (centres undefined)	-4	0	-6	0	x	x
CC(=O)c1ccc(NC(=O)c2cc3cc(Br)ccc3oc2=O)cc1	-12	0	-1	-2	x	x
O=C(NN=C1CCCCC1)C(O)(c1ccccc1)c1ccccc1	6	0	-1	9.9*	3	14
c1nc(NCCc2ccc3c(c2)OCCO3)c2ccsc2n1	39*	0	-2	5.6*	2	0
CN1C(=O)C(O)(CC(=O)c2cccnc2)c2ccccc21 (centres undefined)	9	0	18	14*	-1	-13
COc1cc(-c2nc(Nc3ccc(Cl)cc3)c3ccccc3n2)cc(OC)c1OC	30	0	-11	2	x	x
CCOc1cc(C(=O)O)cc(I)c1OCc1ccccc1	8	0	-1	9.2*	0	7
N#CC1=C(N)OC2=C(C(=O)CCC2)C1c1ccc(Cl)cc1Cl (centres undefined)	6	0	7	-1	x	x
COc1ccc(CCNc2nc(N3CCN(c4ccccn4)CC3)nc3c2ncn3-c2ccsc2)cc1	3	0	0	1	x	x
Cc1nc(N(C)c2ccc(C(C)C)cc2)c2c(C)c(C(=O)Nc3ccc(Oc4ccccc4)cc3)sc2n1	-2	1	11	7.8*	1	6
Cc1ccc(/C=C/C(=O)NCc2ccc(S(N)(=O)=O)cc2)o1	-6	-1	5	6.3*	0	-4
CCNc1nc2nc3ccc(C)cn3c(=O)c2cc1C(=O)NCc1cccnc1	-1	0	9	0	x	x
O=C(NCCc1ccccc1)C(=O)NCC1CCCN1S(=O)(=O)c1cccs1 (centres undefined)	6	0	9	7.3*	-1	-10
SMILES	TEAD-YAP inh	FBW7 activator	MITF primary	GPR151 ag	GPR151 confirm	GPR119 counter
O=c1c(Nc2ccc(Cl)cc2)c(-c2ccccc2)c1=O	-2	0	9	0	x	x
COc1ccc(C(=O)NC(=S)NCc2ccccc2)cc1	-2	0	17	11*	0	-2
CCOC(=O)N1CCN(C(=O)CN(c2ccccc2Br)S(C)(=O)=O)CC1	2	0	14	7.6*	1	-5
O=C(CN1CCCC(O)C1)N1c2ccccc2Sc2ccc(C(F)(F)F)cc21 (centres undefined)	2	0	23	9.5*	0	-4
CCOC(=O)c1cnn(-c2ncnc3sc(C)c(C)c23)c1N	-4	0	-17	-1	x	x
COCCCNC(=O)CN1C(=O)C(C(C)C)Oc2ccc(C)cc21 (centres undefined)	4	0	2	6.1*	0	13
N#Cc1ccc(NC(=O)COC(=O)C2COc3ccccc3O2)cc1 (centres undefined)	2	0	2	7.8*	0	1
Cc1csc(NC(=O)CSCC(=O)Nc2ccccc2)n1	-8	0	-9	6.9*	1	6
CC1(C)Oc2ccc(C(=O)N3CCCCC3)cc2N(Cc2ccccc2)C1=O	-19	0	16	-2	x	x
COc1ccccc1C(CC(=O)Nc1nccs1)c1ccc2c(c1)OCO2 (centres undefined)	-5	0	0	6.6*	0	13
CCOC(=O)c1ccccc1NC(=O)CN(c1ccccc1F)S(C)(=O)=O	4	0	-15	5.0*	0	3
CCOC(=O)c1cc2sccc2n1CC(=O)N(C)C1CCCCC1	1	1	3	0	x	x
Cc1cc(Nc2ccc(N3CCOCC3)cc2)nc(Nc2nccc3ccccc23)n1	81*	0	10	5.3*	1	23
CC(=O)Nc1cccc(N=Cc2cc(Cl)cc(Cl)c2O)c1	-6	0	-4	5.7*	1	9
CCOc1ccccc1N=Cc1c(O)[nH]c2ccccc12	-7	0	9	1	x	x
COc1cccc(CCNC(=O)C2CC(Cc3ccc(F)cc3)=NO2)c1 (centres undefined)	-23	0	1	2	x	x
CCN1CCC(Oc2ccc(-c3ccc(COC)cc3)cc2)CC1	-30	0	7	4	x	x
CC1(C)Cc2c(sc3ncnc(NNC(=O)c4ccccc4)c23)CO1	6	0	-4	6.3*	0	2
CC(C)COc1ccc(C2(C)NC(=O)N(C)C2=O)cc1 (centres undefined)	-16	0	-12	1	x	x
Nc1cc(N)nc(SCc2nc(-c3ccccc3)no2)n1	-51	0	6	0	x	x
O=C(CCl)Nc1ncc(Cc2ccccc2)s1	-4	1	-11	0	x	x

Assay outcomes (PubChem BioAssay)
